Results from the supplement of paper PMC11732987, “Enantioselective OTUD7B fragment discovery through chemoproteomics screening and high-throughput optimisation” (Communications Chemistry, 2025).

What was measured:
Assay in all cases: log2 ratio of Biotin-Ahx-Ub-VS probe labelling (fragment/DMSO); higher = less target engagement (more negative = stronger competition), active = hit call of the paper (q ≤ 0.05, log2 ratio ≤ -1)
Conditions in all cases: compound concentration: 200 uM; treatment time: 3 h
USP34 = USP34 (UniProt Q70CQ2)
Method in brief: (§1)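 Using Biotin-Ahx-Ub-VS at 0.5 µM final for 1 h, DUBs were labelled in HEK293T lysate (495 µg per sample) that had first been treated in triplicate with fragment at 200 µM or vehicle for 3 h. NeutrAvidin enrichment, LysC and trypsin digestion and diaPASEF LC-MS/MS followed. Spectronaut label-free quantities were global-median-normalised. Values are average log2 fragment/vehicle ratios by unpaired t-test, using proteins with ≥2 unique peptides.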

USP36 = biological target: T1, USP36 (UniProt Q9P275)
T1 sequence (whole entry): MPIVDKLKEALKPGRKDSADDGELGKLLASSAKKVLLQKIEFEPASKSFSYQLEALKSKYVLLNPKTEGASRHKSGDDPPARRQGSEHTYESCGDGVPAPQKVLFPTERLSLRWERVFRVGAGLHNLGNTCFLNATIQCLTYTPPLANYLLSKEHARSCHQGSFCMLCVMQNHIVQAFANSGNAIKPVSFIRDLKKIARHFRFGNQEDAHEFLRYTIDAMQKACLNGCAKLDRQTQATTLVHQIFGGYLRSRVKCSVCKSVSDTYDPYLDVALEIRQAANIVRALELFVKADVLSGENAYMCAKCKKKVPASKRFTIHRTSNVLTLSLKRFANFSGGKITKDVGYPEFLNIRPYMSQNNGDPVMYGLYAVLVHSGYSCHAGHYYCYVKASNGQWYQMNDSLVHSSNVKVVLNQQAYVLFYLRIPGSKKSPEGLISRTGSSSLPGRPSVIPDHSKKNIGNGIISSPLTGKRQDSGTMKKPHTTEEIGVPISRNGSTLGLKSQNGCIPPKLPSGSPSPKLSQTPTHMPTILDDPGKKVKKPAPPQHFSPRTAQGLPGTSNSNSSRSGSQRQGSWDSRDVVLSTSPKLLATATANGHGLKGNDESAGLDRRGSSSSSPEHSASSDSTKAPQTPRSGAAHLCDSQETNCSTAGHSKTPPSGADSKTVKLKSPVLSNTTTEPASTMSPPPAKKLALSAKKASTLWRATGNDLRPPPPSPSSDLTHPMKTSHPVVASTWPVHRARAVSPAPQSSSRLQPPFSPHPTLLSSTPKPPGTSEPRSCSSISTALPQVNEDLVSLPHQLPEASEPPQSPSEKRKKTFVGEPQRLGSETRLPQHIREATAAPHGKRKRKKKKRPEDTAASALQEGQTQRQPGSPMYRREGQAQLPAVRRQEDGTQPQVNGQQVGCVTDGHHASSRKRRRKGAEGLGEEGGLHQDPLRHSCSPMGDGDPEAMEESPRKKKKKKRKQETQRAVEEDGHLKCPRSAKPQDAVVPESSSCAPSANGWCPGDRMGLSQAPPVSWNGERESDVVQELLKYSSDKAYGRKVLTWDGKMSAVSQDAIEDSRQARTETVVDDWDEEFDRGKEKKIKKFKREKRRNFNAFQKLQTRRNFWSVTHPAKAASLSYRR
Method in brief: as §1

USP38 = biological target: T2, USP38 (UniProt Q8NB14)
T2 sequence (whole entry): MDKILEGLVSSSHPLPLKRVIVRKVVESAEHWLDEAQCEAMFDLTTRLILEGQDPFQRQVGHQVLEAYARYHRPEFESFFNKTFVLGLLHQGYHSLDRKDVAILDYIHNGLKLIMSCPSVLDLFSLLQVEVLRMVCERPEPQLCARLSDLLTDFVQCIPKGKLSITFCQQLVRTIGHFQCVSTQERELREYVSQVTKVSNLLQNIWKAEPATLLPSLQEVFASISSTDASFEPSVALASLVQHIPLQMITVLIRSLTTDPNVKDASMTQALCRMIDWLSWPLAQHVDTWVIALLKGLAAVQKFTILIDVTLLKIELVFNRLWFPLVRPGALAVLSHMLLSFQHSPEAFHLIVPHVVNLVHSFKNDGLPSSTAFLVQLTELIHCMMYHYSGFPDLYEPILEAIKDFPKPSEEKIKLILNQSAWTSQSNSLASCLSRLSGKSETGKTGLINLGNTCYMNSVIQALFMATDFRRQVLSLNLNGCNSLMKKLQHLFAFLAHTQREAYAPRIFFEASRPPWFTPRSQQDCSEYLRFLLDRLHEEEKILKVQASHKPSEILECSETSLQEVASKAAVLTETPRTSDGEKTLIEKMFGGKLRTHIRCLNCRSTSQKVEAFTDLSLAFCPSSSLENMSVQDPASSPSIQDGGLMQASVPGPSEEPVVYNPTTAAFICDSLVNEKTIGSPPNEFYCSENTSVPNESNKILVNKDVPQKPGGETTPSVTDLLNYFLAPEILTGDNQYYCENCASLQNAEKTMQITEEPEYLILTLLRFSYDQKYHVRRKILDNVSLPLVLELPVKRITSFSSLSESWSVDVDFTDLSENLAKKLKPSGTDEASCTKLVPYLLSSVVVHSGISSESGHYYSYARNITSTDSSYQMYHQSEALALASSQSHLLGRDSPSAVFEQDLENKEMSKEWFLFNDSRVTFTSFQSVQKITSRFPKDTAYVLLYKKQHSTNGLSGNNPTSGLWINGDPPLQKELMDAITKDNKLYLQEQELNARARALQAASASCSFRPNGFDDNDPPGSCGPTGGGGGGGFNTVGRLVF
Method in brief: as §1

USP39 = biological target: T3, USP39 (UniProt Q53GS9)
T3 sequence (whole entry): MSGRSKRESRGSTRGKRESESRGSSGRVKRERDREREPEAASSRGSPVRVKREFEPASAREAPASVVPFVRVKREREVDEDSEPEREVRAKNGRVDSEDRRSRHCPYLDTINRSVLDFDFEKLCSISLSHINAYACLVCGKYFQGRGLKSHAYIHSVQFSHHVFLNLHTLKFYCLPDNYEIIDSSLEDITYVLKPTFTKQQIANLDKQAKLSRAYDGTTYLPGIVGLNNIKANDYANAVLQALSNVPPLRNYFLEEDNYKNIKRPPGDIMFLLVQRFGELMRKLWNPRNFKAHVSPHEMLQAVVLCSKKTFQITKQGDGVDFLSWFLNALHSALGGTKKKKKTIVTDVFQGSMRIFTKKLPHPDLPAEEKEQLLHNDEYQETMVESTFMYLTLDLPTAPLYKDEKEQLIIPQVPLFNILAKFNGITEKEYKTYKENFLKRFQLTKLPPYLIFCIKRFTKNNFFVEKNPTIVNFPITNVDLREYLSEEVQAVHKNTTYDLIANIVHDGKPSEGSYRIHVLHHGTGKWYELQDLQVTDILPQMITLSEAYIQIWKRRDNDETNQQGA
Method in brief: as §1

USP4 = biological target: T4, USP4 (UniProt Q13107)
T4 sequence (whole entry): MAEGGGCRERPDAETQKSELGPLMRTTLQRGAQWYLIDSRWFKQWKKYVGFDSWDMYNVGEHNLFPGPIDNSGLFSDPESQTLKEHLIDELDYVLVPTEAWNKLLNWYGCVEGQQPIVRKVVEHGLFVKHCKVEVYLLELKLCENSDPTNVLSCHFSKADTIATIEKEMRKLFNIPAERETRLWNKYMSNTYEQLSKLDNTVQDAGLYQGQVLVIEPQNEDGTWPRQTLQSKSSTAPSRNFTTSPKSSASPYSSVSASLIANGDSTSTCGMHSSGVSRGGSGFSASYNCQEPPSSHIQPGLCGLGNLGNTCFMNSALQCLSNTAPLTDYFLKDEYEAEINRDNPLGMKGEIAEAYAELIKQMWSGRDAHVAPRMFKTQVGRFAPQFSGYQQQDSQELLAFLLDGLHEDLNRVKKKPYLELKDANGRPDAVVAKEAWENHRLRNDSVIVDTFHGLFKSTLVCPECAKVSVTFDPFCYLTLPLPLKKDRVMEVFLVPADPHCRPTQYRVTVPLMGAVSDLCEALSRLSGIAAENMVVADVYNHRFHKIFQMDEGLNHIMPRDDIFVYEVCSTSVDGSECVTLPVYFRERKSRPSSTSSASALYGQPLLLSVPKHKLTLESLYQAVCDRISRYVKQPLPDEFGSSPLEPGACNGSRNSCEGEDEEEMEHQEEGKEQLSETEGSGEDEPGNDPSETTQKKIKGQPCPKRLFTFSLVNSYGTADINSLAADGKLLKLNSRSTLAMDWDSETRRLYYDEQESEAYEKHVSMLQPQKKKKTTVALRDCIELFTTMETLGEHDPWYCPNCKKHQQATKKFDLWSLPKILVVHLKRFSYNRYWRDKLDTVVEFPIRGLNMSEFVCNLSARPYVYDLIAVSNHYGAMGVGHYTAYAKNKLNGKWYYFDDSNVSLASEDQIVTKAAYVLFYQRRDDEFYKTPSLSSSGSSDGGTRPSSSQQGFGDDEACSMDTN
Method in brief: as §1

Measured: log2 ratio of Biotin-Ahx-Ub-VS probe labelling

Sequence of USP34 (Q70CQ2 whole entry, the tested form may be a part): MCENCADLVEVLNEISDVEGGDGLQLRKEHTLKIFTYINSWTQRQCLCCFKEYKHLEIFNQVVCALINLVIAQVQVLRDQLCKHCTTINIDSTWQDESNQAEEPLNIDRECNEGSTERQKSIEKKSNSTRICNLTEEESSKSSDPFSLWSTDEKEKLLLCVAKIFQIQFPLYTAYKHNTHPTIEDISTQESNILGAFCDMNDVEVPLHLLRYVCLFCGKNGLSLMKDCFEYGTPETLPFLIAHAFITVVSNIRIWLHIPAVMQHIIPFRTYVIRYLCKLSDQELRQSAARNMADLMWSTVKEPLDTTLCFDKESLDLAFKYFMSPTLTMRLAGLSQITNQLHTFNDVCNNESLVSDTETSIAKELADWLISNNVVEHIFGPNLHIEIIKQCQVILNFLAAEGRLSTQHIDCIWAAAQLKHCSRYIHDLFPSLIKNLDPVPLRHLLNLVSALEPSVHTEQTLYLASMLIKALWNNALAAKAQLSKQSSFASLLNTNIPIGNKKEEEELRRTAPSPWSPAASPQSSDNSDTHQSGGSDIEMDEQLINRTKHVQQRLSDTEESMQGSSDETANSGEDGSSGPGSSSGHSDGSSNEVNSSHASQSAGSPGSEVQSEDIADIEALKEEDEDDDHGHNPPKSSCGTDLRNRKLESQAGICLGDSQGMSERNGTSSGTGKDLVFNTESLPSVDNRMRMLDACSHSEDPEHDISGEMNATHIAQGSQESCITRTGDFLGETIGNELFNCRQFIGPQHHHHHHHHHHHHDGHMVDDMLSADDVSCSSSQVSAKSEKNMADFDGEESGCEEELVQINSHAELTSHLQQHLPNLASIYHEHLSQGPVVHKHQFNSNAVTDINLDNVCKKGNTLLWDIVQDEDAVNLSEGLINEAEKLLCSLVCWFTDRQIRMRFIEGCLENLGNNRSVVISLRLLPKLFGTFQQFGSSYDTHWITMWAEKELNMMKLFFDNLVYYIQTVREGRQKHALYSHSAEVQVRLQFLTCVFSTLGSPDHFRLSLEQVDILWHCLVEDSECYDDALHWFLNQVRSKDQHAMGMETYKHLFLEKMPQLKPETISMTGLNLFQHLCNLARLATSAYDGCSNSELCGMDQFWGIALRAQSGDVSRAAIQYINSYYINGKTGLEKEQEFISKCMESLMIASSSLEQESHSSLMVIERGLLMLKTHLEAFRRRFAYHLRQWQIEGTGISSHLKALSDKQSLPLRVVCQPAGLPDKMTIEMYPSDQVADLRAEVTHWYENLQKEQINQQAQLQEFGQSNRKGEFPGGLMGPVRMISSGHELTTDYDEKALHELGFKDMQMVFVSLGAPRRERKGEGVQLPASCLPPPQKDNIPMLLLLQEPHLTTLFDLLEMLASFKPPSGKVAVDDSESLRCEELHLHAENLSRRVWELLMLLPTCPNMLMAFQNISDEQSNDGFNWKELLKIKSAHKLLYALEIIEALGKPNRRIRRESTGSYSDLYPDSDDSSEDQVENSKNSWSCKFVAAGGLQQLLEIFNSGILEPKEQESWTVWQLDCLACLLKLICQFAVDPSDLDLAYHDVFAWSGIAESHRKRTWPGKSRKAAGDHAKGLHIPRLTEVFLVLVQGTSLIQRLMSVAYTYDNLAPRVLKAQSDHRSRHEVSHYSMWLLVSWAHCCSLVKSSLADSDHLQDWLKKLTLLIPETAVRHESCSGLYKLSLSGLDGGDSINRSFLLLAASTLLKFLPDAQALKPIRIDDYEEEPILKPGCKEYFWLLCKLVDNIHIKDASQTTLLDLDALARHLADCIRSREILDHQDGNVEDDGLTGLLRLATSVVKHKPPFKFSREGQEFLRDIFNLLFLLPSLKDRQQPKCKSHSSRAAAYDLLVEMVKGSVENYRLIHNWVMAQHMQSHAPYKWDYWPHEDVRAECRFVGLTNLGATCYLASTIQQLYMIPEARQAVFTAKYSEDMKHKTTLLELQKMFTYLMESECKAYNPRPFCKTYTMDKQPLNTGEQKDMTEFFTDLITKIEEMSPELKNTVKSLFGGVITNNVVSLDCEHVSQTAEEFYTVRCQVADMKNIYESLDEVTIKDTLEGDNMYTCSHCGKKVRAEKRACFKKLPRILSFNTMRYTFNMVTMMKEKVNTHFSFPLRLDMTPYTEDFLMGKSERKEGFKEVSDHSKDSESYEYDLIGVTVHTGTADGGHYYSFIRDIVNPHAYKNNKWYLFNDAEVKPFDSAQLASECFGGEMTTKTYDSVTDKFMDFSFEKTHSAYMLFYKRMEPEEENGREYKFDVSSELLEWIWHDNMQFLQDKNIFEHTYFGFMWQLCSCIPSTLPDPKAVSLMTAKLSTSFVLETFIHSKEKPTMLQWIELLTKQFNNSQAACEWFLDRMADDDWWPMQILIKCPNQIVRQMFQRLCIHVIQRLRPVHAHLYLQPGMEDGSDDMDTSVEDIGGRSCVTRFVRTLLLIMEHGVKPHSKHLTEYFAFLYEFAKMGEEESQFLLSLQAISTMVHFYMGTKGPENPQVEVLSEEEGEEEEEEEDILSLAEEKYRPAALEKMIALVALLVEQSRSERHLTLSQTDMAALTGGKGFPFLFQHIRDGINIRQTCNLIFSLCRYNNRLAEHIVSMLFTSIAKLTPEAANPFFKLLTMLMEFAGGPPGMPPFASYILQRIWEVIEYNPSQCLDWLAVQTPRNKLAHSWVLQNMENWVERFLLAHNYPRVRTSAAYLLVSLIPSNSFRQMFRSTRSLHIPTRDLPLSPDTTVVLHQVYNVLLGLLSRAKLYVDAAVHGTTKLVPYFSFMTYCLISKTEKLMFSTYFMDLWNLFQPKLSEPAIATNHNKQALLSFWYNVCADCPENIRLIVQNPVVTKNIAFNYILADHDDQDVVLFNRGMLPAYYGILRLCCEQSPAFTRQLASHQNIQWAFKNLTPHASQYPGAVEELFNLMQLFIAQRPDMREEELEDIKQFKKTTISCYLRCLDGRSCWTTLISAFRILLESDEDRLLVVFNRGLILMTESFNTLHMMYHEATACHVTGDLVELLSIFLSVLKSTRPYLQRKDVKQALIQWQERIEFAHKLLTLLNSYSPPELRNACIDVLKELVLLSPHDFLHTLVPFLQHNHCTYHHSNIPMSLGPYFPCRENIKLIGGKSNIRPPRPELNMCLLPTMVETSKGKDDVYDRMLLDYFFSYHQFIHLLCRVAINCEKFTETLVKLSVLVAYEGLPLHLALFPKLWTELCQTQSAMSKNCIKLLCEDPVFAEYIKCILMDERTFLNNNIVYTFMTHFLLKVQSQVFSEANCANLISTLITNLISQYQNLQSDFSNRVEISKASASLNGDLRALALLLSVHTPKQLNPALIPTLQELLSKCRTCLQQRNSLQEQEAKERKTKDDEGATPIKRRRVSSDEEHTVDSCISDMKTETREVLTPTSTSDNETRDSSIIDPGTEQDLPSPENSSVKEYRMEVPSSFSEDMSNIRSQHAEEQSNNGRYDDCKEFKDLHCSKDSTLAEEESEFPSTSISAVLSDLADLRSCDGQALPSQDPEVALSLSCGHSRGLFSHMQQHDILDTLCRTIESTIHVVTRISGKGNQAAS

Cc1cc(C(=O)NC2CCN(C(=O)CCl)CC2)no1
inactive: USP34 -0.22 | USP36 -0.0502 | USP38 0.122 | USP39 0.0572 | USP4 -0.111
